# Source: PubChem (several laboratories)
# FAS-TE inh: FAS thioesterase (human) inhibition; AID 602261; inhibition, % at 15 µM; P49327; recombinant FAS-TE, OMFH fluorogenic substrate, fluorescence endpoint; hit rate 0.67% among 360,000;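 active = compounds whose normalised, plate-corrected inhibition of enzyme fluorescence in the single-dose primary screen is 50% or more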;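 also: 0% = DMSO with enzyme and 100% = substrate without enzyme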
# sPLA2-III inh: Blocks human group III sPLA2 activity. inhibition, % at 12.2 µM. QFRET BODIPY PC-A2 liposome hydrolysis, fluorescence. hit rate 0.56% among 370,000. AID 743126;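 active = inhibition above mean plus 3 SD of compounds lying within the high and low control bounds, cut at about 19% in these data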;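 also: 0% = median of test compound wells and 100% = no enzyme DMSO wells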
# ADAM17 inh: inhibits human ADAM17. P78536. recombinant ADAM17, EDANS/DABCYL FRET peptide cleavage. inhibition, % at 6.95 µM. hit rate 0.83% among 370,000. AID 720648;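 active = inhibition above the mean of compounds lying between control limits plus 3 SD, set per campaign, cut at about 8.5% in these data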;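 also: 0% = DMSO-only wells as the low control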
# NR3A LBD binder: NR3A (human) ligand-binding domain modulation; Tm shift relative to glycine control, % at 25 µM; NR3A LBD differential scanning fluorimetry, Tm shift; 0% = protein alone, 100% = glycine-bound protein; AID 1259313; hit rate 2.5% among 340,000;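 active = melting temperature shift of at least 10% of the positive control shift, at one fixed dose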
# ADAM10 inh: inhibitors of human ADAM10. O14672. recombinant ADAM10, EDANS/DABCYL FRET peptide cleavage, 3 h. inhibition, % at 7 µM. hit rate 0.62% among 370,000. AID 720582;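 active = inhibition above a per-campaign cutoff equal to the mean of compounds falling between control-based bounds plus 3 SD, cut at about 20% in these data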;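 also: 0% = DMSO wells while the 100% control is not disclosed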
# Target sequence (O14672 214-748 limits assumed): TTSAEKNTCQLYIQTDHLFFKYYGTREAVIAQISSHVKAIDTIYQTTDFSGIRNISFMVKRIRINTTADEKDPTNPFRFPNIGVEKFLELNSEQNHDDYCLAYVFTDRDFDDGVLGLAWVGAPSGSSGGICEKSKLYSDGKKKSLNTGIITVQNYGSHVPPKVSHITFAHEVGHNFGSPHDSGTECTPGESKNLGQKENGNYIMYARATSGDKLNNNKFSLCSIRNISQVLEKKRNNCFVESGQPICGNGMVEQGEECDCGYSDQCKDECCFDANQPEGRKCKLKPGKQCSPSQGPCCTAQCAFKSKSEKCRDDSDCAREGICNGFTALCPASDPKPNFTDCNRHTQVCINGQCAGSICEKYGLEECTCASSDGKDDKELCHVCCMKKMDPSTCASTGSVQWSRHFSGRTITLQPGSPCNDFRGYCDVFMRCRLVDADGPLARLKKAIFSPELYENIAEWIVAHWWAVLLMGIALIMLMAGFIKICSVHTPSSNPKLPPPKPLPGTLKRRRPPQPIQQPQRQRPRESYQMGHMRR
# sPLA2 confirm: human GIII-sPLA2 inhibition, confirmation | shares compounds with sPLA2-III inh | hit rate 34% among 2,000 | recombinant hGIII-sPLA2, BODIPY PC-A2 QFRET fluorescence | inhibition, % at 12.2 µM;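 active = mean inhibition across triplicates above the hit cutoff set in the earlier primary screen, cut at about 19% in these data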;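 also: 0% = enzyme with DMSO and 100% = DMSO wells lacking enzyme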
# 535nm interf: optically interferes with 535nm fluorescence in sPLA2 counter-screen. BODIPY FL product fluorescence interference, QFRET. inhibition, % at 12.2 µM. shares compounds with sPLA2-III inh. hit rate 8.5% among 2,000. AID 743282;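 active = average inhibition above the solvent-only control mean plus 3 SD, cut at about 6% in these data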;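 also: 0% = DMSO with substrate plus product and 100% = DMSO with substrate alone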
# Active calls of the source: *; / = not tested or not shown. Sampled rows, rich in hits. Any-hit rate of the full collection: about 4.3%.
SMILES,FAS-TE inh,sPLA2-III inh,ADAM17 inh,NR3A LBD binder,ADAM10 inh,sPLA2 confirm,535nm interf
COCCn1c(SCC(=O)NCC2CCCO2)nc2c(c1=O)SC(C)C2 (configuration not stated),-4,20*,2,-4,-11,3,-7
Cc1c(NC(=S)N/N=C/c2ccc(Br)cc2)c(=O)n(-c2ccccc2)n1C,-1,20*,-4,-1,3,20*,-9
O=C(NCc1ccccc1)[C@H]1CCCN1C(=O)[C@H]1CCCN1C(=O)c1ccc(Cl)cc1,/,22*,-3,/,-14,4,-9
CC(C)C[C@H]1COc2cccc(F)c2S(=O)(=O)N1Cc1cn(Cc2ccc(Cl)cc2)nn1,/,13,-5,/,-5,/,/
O=C(NCCS(=O)(=O)NCc1ccccc1)c1ccccc1,-9,19*,5,-2,-10,-1,-5
S=c1[nH]nc(COc2ccccc2)n1Cc1ccccc1,-1,27*,-1,-7,-10,19,5
Cc1onc(-c2ccccc2)c1C(=O)NC(=S)NNC(=O)c1ccc(O)cc1O,-5,23*,7,5,12,23*,3
CC(C)=CCc1c(O)cc(O)c2c(=O)c(O[C@@H]3O[C@@H](C)[C@H](O)[C@@H](O)[C@H]3O)c(-c3ccc(O)cc3)oc12,-1,/,/,-3,/,/,/
CCCC(C)NC(=O)CC1Oc2ccccc2NC1=O (configuration not stated),/,9,1,/,-8,/,/
O=C(Nc1ccc(C(=O)O)cc1)/C(=C\C=C\c1ccccc1)NC(=O)c1ccccc1Cl,1,-7,0,-29,-10,/,/
CCC(Sc1nc2ccccc2s1)C(=O)Nc1nnc(C)s1 (configuration not stated),-4,19*,-1,-1,-1,13,-7
CS/C(N)=N/N=C/c1c(O)ccc2ccccc12,0,23*,-5,6,-6,28*,0
COC(=O)Cn1nc(-c2ccccc2)c2cccc(C(F)(F)F)c21,/,-2,-4,/,-7,/,/
NC(N)=NS(=O)(=O)c1ccc(NC(=S)NC(=O)/C=C/c2ccc(F)cc2)cc1,3,22*,-3,1,-4,4,-5
COCCNCCCOc1ccc(C(C)(C)c2ccccc2)cc1,-12,22*,-4,-1,-11,-11,-27
COc1ccc(/C=C(/C(=O)Nc2ccccc2C(=O)N2CCCC2)c2ccccc2)cc1,16,-1,4,-2,12,/,/
Brc1ccc(Cn2nnc(-c3ccc(N4CCOCC4)cc3)n2)cc1,/,-1,0,/,7,/,/
COc1ccc(NC(=O)COc2ccccc2)cc1Cl,8,-2,1,-6,16,/,/
OC1c2cc(Br)ccc2N=C2CCCCCN21 (configuration not stated),-4,20*,-20,/,-78,-3,-7
CCOC(=O)[C@]12CCCCC/C=C\1N(Cc1ccc(OC)cc1)C(=O)[C@H]2CC(=O)NCCCOC,/,-1,1,/,3,/,/
Oc1ccccc1-c1cc(-c2ccc(F)cc2)n[nH]1,7,-32,0,-2,3,/,/
O=C(CN1C(=O)S/C(=C\c2ccccc2)C1=O)NNC(=O)c1ccccc1O,23,23*,-6,-7,-5,16,3
O=C(NNc1ccccc1[N+](=O)[O-])Nc1ccc(Cl)c(Cl)c1,23,27*,3,15*,8,28*,9.8*
O=C(O)c1ccc(N/N=C/c2ccc(C(F)(F)F)cc2)cc1,14,-31,-1,-4,-9,/,/
NC(=O)c1cc([N+](=O)[O-])ccc1NCc1cnccn1,-3,20*,7,0,10,-6,-4
SMILES,FAS-TE inh,sPLA2-III inh,ADAM17 inh,NR3A LBD binder,ADAM10 inh,sPLA2 confirm,535nm interf
Cc1nn(C)c(C(=O)Nc2cccc(CN3CCOCC3)c2)c1Br,-9,0,0,0,0,/,/
COC(=O)C1=C(C)N(Cc2ccccc2C(F)(F)F)C(=NCc2cc(OC)c(OC)c(OC)c2)NC1c1ccccc1 (configuration not stated),/,-5,0,/,-14,/,/
Cc1ccccc1OCC(=O)OCC(=O)c1ccc(OC(=O)c2ccccc2)cc1,22,3,-3,0,-5,/,/
CN(Cc1ccccc1)C(=O)c1c[nH]c2ccc(S(=O)(=O)N3CCOCC3)cc2c1=O,-8,20*,-99,-10,-310,-4,-6
CC(C)=C1C2CCC1C1C(=O)N(c3nccs3)C(=O)C21 (configuration not stated),-10,21*,-5,-2,-17,3,-2
CSc1nc2c(c(=O)[nH]1)CCCC2,-7,-4,-4,-1,-6,/,/
CCOC(=O)c1sc(=S)n(C)c1NC(=O)c1ccccc1C,-5,24*,-1,14*,4,5,-6
C/C(=N/NC(=O)CSc1nnc(-c2ccccc2)n1-c1ccc(Cl)cc1)c1cccc(O)c1,/,-2,2,/,6,/,/
O=C(Nc1ccccc1-c1ccccc1)C1CCCC1,-2,20*,1,0,-7,-2,-8
CCOC(=O)c1ccc(NC(=S)NN)cc1,-3,5,-5,-2,8,/,/
CCOc1nc(Nc2ccc([N+](=O)[O-])cc2)nc(NC(C)(C)C)n1,0,21*,8,0,-4,1,1
C=CCNc1nc(Nc2ccc([N+](=O)[O-])cc2)nc(OCC)n1,-1,5,0,2,8,/,/
COc1ccc(CSc2nnc(SCC(=O)Nc3ccccc3-c3ccccc3)s2)cc1,/,-6,6,/,9,/,/
O=C1OC(c2ccccc2)/C(=C(/O)c2ccc(Cl)cc2)C1=O (configuration not stated),-7,22*,-1,2,5,-39,-3
N#CC12C(=O)NC(=O)C1(C#N)C21CCCC1 (configuration not stated),-9,22*,-2,-2,-16,-3,-6
C/C(=N\OCC(=O)Nc1nc2ccccc2s1)c1ccccc1,-2,19*,-2,1,-2,0,-2
CCOC(=S)SCC(=O)Nc1ncc(C)s1,-12,20*,-5,1,-5,-7,-7
CCn1cc(C2C3=C(CC(C)(C)CC3=O)N(c3ccccc3)C3=C2C(=O)CC(C)(C)C3)c(C)n1,-5,5,-12,-2,-40,/,/
O=C(O)C1OC(Oc2c(-c3ccc(O)c(O)c3)oc3cc(O)cc(O)c3c2=O)C(O)C(O)C1O (configuration not stated),/,/,/,-4,/,/,/
CCOc1ccccc1NC(=S)Nc1ncccc1C,33,23*,1,9,2,8,-3
CCN(CC(=O)NCc1ccc(Cl)cc1)C(=O)COc1cccc(Cl)c1,6,-11,-2,-2,-4,/,/
CC(=O)Nc1ccc(NC(=O)CSc2nnc(-c3n[nH]c4c3CCC4)n2N)cc1,/,0,-1,/,-3,/,/
CCCC/C=C1/[C@H](CC)N(C)C2=N[C@@H](c3ccccc3)CC(=O)N21,/,6,-6,/,-3,/,/
CCn1c(C2CCN(S(=O)(=O)c3ccc(OC)cc3)CC2)n[nH]c1=S,-2,21*,-1,-1,-6,16,-1
S=c1[nH]nc(Cc2ccccc2)n1-c1ccc(Cl)cc1,-3,20*,-1,0,4,21*,2
S=c1nc[nH]c2c1[nH]c1ccc(Cl)cc12,-5,20*,-7,33*,-19,14,3
